Results published in PubChem BioAssay (NCI).
The panel holds about 83,000 compounds, 20% with a hit somewhere; the sample as a whole holds those more often.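 The test compound was applied at a single concentration to cells in 96-well plates for 48 hours, and percent growth was recorded.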 A number with no mark means an inactive call. Activity calls are given as the source filed them. How the source made its calls: active means growth percent below 10; inactive means the rest.

test system: MOLT-4 leukemia; experiment: NCI-60 one-dose screen, 48 h (100 = growth as untreated, 0 = no growth, -100 = all killed); conditions: 10 µM unless noted

| Compound | growth |
| --- | --- |
| CCCCCCCCN(CCCCCCCC)C(=O)CCl | 90.6% |
| O=C(Nc1ccc(-n2ccc3c(NC(=O)c4ccccc4)nccc32)cc1)c1ccc(N2CCOCC2)c(C(F)(F)F)c1 | 30.5% |
| O=C1/C(=C/c2ccccc2)SC(=Nc2ccccc2)N1Nc1ccccc1 | -1.49% (active) |
| C[N+](C)(C)CC(=O)N/N=C\c1ccco1 | 102% |
| CC(C)CCSc1nc(-c2ccc(F)cc2)c(C#N)c(N2CCN(C)CC2)n1 | 72.5% |
| CC(=O)Oc1c(Cl)c(Cl)c(Cl)c(Cl)c1Cl | 85.6% |
| CN(C)c1nc(-c2cccs2)n2nc(-c3ccc(Cl)cc3)cc2n1 | 82.1% |
| COc1nccc2c(Sc3ccccc3)nc(N)nc12 | 94.5% |
| c1cn2cc(-c3ccc4ncn(C5CCCCC5)c4c3)nc(-c3ccc4c(c3)ncn4C3CCCCC3)c2n1 | -30.5% (active) |
| CCc1onc(-c2ccc(OC)cc2)c1-c1ccccc1OCCN(CC)CC | 87.2% |
| CCN(CCC#N)c1ccccc1 | 101% |
| S=C(S)Oc1cccc2cccnc12 | 83.6% |
| COc1ccccc1CNCCCN1C(=O)c2ccc3c4c(ccc(c24)C1=O)C(=O)N(CCCNCCCN)C3=O | -24.5% (active) |
| CC(C)c1ccc(-c2cnc3nonc3n2)cc1 | -12.1% (active) |
| CN1CCCN(CCNc2nccc(-c3c(-c4cccc(O)c4)nc4sccn34)n2)S1(=O)=O | 37.8% |
| COc1ccccc1CNCCCN1C(=O)c2ccc3c4c(ccc(c24)C1=O)C(=O)N(CCCCNCCCN)C3=O | -21.7% (active) |
| CCC(=O)OCc1ccc(OC)cc1 | 95.3% |
| COc1ccc2[nH]cc(C3(c4c[nH]c5ccc(OC)cc45)C(=O)Nc4ccc(F)cc43)c2c1 | 1.29% (active) |
| CN1C(=O)NC(Cc2c[nH]c3c(Cl)cccc23)C1=O (stereo not drawn) | 111% |

| Compound | growth |
| --- | --- |
| NC(N)=N/N=C/c1ccc(Cl)cc1 | 53.9% |
| CC(C)(c1ccccc1)c1cc(O)c(C(C)(C)c2ccccc2)cc1O | -17.8% (active) |
| COc1cc(-c2nn(C(=O)NCCN3CCN(C)CC3)cc2-c2ccncc2)ccc1Cl | 77.4% |
| CCCCCCCCCCCCCCCCCC(=O)[O][Sn]([CH2]CCC)([CH2]CCC)[CH2]CCC | 4.55% (active) |
| CC(C)c1nc2ccccc2n1CC(=O)N/N=C/c1cccc(O)c1 | 91.9% |
| O=C(Nc1ccc(Cl)cc1)c1cc(-c2ccc(Cl)cc2)c2sc(=O)[nH]c2n1 | -24.2% (active) |
| Oc1ccc(-c2nnc3c4[nH]ccc4ncn23)cc1 | 93.3% |
| Cc1nc(N)nc2c1CCC(Nc1ccccc1)S2 (stereo not drawn) | 90.2% |
| NNC(=O)CSc1nc2scc(-c3ccccc3)c2c(=O)n1-c1ccccc1 | 96% |
| COC(=O)C(Br)(C(=O)OC)C(Br)C(Br)C(Br)c1ccccc1 (stereo not drawn) | 50.1% |
| COc1cnc2c(c1)C(=O)c1c-2n(CCCN2CCN(C)CC2)c(=O)c2cc(Cl)ccc12 | -36.6% (active) |
| COc1cc([N+](=O)[O-])cc(OC)c1OC | 103% |
| O=c1oc2ccccc2cc1-c1cc(-c2ccc(-c3cc(-c4cc5ccccc5oc4=O)nc(-c4cc5ccccc5oc4=O)c3)cc2)cc(-c2cc3ccccc3oc2=O)n1 | 86.8% |
| CCCCCCCOc1cccc(/C=C2\N=C3SCCCN3C2=O)c1 | 100% |
| CN(C)c1ccc(C2(Cl)c3ccccc3N(C)c3ccccc32)cc1 | 49.7% |
| O=C(Nc1cccc(-n2ccc3c(NC(=O)c4ccccc4)nccc32)c1)c1ccc(N2CCOCC2)c(C(F)(F)F)c1 | 17.4% |
| Fc1ccc(-c2nc(-c3ccc(-c4nc5ccc(F)cc5[nH]4)cc3)no2)cc1 | 94.8% |
| Clc1ccc(C2=NN[C@H](c3cn(-c4ccccc4)nc3-c3ccccc3)C2)cc1 | 77.9% |
| CNC1=C([N+](=O)[O-])C(c2ccccc2O)C(C#N)=C(c2cccs2)O1 (stereo not drawn) | 88.6% |
